Experiment [1] can be described thus: liver-stage malaria parasite growth inhibition, primary screen, cell-based, HepG2, luciferase luminescence, HepG2 viability (AID 624349; in the data active = parasite load remaining mostly below about 12%, no sharp cut-off; inactive = mostly above about 10%;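 also: 100% = mean of DMSO negative control wells on the same plate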). Particulars: P. berghei liver stage in HepG2, luciferase luminescence, concentration not given here; parasite load remaining: stronger effect = lower value; viability: measured here: HepG2 viability without parasites.
A short description of experiment [2]: Cy5 fluorescence interference with SSB-bound oligo, artefact control for HCV NS3 helicase inhibitor project, biochemical, NIH Clinical Collection, E. coli SSB (AID 743268; call rule not given here).
Experiment [3] has as its system Hepatitis C virus NS3 helicase. The experiment in a line: HCV NS3 helicase inhibitors, primary screen, biochemical, fluorescence polarization, NIH Clinical Collection (AID 743270; call rule not given here). The note with it: NS3 helicase binding to Cy5-dT15 DNA, stronger effect = higher value, concentration not given here. (Polarisation of emitted light reports the rotation of a fluorescent probe.)
Experiment [4] concerns the target Single-stranded DNA-binding protein (Escherichia coli (strain K12)) (UniProt P0AGE0). The experiment in a line: E. coli SSB displacement from DNA, counter-screen for HCV NS3 helicase inhibitor project, biochemical, fluorescence polarization, NIH Clinical Collection (AID 743271; in the data active = inhibition above about 28%). The note with it: stronger effect = higher value, concentration not given here. In general terms: Counterscreens check selectivity or assay interference.

Experiment [5] is described as follows: fluorescence interference in NS3h assay format, artefact control for HCV NS3 helicase inhibitor project, biochemical, NIH Clinical Collection (AID 743272; call rule not given here;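 also: HCV NS3 helicase with a Cy5 labelled single stranded DNA probe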). The note with it: fluorescence interference counterscreen, stronger effect = lower value.
Experiment [6] in a line: modulation of C. elegans fzo-1 (AID 1259413; call rule not given here;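 also: fzo-1 mutant C. elegans worms in liquid wells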). Particulars: C. elegans fzo-1 modulator screen, mean read-out; stronger effect = higher value.
Experiment [7] in a line: sensitizers of A549 cells to miR-34 induction, primary screen, imaging, A549 dox-inducible miR-34, nuclei and caspase counts (AID 1347080;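 active = compounds whose cell count with miR-34 switched on is under 0.7 times the count with it off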). The note with it: A549 miR-34 inducible, Hoechst nuclei count, 48 h.
The nature of experiment [8]: survival rescue of mitochondrial mutant cells in low glucose, primary screen, MELAS cybrids, Rieske KO mouse fibroblasts, CellTiter-Glo (AID 1508586;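 active = mean z-score across replicates of 1.96 or higher in either the MELAS or the Rieske mutant cell line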;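 also: z relative to plate mean and SD of compound and empty wells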). For orientation: Cellular ATP, detected with luciferase, serves as a proxy for viable cell number.
Experiment [9] in a line: viability rescue of complex I mutant cybrids, primary screen, cell-based, galactose medium, ATP luminescence (AID 1645843;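 active = z-score of at least 1.8 in each of two replicates, scored against plate mean and spread of sample wells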;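 also: positive z means more ATP and so rescue of galactose-driven cybrid death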). The note with it: complex I mutant cybrid cells, 72 h, stronger effect = higher value.
In a further experiment the test system is F380Y. The experiment in a line: modulators of BK channel variants, profiling panel, selectivity assay, cell-based, U2OS BacMam, thallium flux, beta subunits (AID 1259406).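 Also: initial slope of Thallos dye fluorescence rise after thallium is added; log ratio against the mean of 0.3% DMSO vehicle wells on the same plate.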 The note with it: at 30 µM.
In another experiment the test system is F380Y/beta1. The description is as above. The note with it: at 30 µM.
Another experiment relates to F380Y/beta2Delta. Described as above. The note with it: at 30 µM.
In a further experiment the test system is F380Y/beta4. The description is as above. The note with it: at 30 µM.
Experiment [10] concerns the target Calcium-activated potassium channel subunit alpha-1 (Homo sapiens) + Leucine-rich repeat-containing protein 26 (Homo sapiens) (UniProt Q12791+Q2I0M4). Described as above. The note with it: F380Y/Slo1WT/gamma1, at 30 µM.
In a further experiment the test system is R275C. The description is as above. Particulars: at 30 µM.
A further experiment has as its system R275C/beta1. The experiment is described as above. Particulars: at 30 µM.
Another experiment concerns R275C/beta2Delta. Described as above. The note with it: at 30 µM.
Another experiment concerns R275C/beta4. The experiment is described as above. The note with it: at 30 µM.
The next experiment relates to R275C/Slo1WT/beta2. Described as above. The note with it: at 30 µM.
Setting [11] is: stronger effect = lower value, cell number ratio, induced over uninduced.
Setting [12] is: measured here: relative caspase fold change +Dox/-Dox.
Setting [13] is: measured here: total cells with miR-34 induction, stronger effect = lower value.
Where [14] appears, read: measured here: total cells without miR-34 induction.
The mark [15] stands for this setting: MELAS cybrid survival, CellTiter-Glo 48 h, stronger effect = higher value.
The mark [16] stands for this setting: Rieske KO mouse fibroblast survival, CellTiter-Glo 72 h.

Structures are written as SMILES. “And” between values parts separate entries of the source, which are not always exact repeats. Equal values may be shown once. The source made the active and inactive calls.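 The calls were made as follows, unless noted: active = thallium flux through the channel raised or lowered by more than 3 SD from vehicle-only wells, actives on both sides; inactive = the rest.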 Non-standard residues stand in square brackets, D forms with d. Residues, ends and D or L forms follow the SMILES beside them. pGlu = O=C1CC[C@@H](C(=O)O)N1; Thz = O=C(O)[C@@H]1CSCN1

As a reminder, the viability is a read-out of living cells in per cent, often relative to untreated cells. Usually inhibition stands for the relative decrease from the control value, in per cent.

Chain of Calcium-activated potassium channel subunit alpha-1 (Homo sapiens) + Leucine-rich repeat-containing protein 26 (Homo sapiens) (Q2I0M4 whole entry, looked up, one chain of several): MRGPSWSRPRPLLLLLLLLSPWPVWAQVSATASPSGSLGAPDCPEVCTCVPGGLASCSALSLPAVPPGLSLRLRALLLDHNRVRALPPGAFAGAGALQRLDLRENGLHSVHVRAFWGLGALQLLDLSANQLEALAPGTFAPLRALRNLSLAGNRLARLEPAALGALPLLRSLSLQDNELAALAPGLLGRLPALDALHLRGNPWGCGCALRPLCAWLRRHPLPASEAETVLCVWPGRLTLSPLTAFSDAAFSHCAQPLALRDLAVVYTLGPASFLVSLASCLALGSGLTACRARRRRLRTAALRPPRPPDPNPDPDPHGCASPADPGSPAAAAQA

Regarding `CC(C)(S)C(N)C(=O)O` (centres undefined), the parasite load remaining in experiment [1] is 70.2% (inactive) and 91.2% (inactive) and 22.9% (inactive). The viability in [1] was 95.3% and 72.3% and 93.1%. For the same compound, the fluorescence ratio in experiment [2] was 1.01 (inactive); in experiment [5], 0.98 (inactive). Also, the inhibition is -10.4% (inactive) in experiment [3] and -2.76% (inactive) in [4]. Further, the mean signal in experiment [6] is 224 (inactive). In addition, the fold change was 0.987 (inactive) and 0.932 (inactive) in experiment [7] (setting [11]); 2.48 and 3.04 in [7] (setting [12]). The cell count in experiment [7] (setting [13]) is 11000 and 11700; in experiment [7] (setting [14]) it was 11100 and 12600. Moreover, the z-score was 0.615 (inactive) in experiment [8] (setting [15]), 0.358 in experiment [8] (setting [16]) and -0.255 (inactive) in experiment [9]. For the same compound, the log fold change Tl+ flux is 0.0383 (inactive) in the experiment with F380Y; -0.0205 (inactive) with F380Y/beta1; -0.0259 (inactive) in the experiment with F380Y/beta2Delta; 0.0204 (inactive) in the experiment on F380Y/beta4; 0.0127 (inactive) in experiment [10]; -0.00906 (inactive) in the experiment on R275C. The log fold change Tl+ flux was 0.00628 (inactive) with R275C/beta1, -0.0298 (inactive) in the experiment with R275C/beta2Delta, 0.0197 (inactive) in the experiment with R275C/beta4 and -0.0192 (inactive) with R275C/Slo1WT/beta2.
Take `O=C1CC[C@@H](C(=O)N2CSC[C@H]2C(=O)O)N1` ([pGlu]-[Thz]-OH): in experiment [1], the parasite load remaining was 123% (inactive). Also, the viability in experiment [1] is 115%. For the same compound, the fluorescence ratio in [2] was 1 (inactive); in [5] it was 0.96 (inactive). In addition, the results for the inhibition in experiment [3] and in experiment [4] were 5.94% (inactive) and 3.75% (inactive), respectively. In addition, the mean signal in experiment [6] is 225 (inactive). The figures for the z-score in experiment [8] (setting [15]) and in [8] (setting [16]) were 0.585 (inactive) and -0.48, respectively. Moreover, the log fold change Tl+ flux is -0.0365 (inactive) with F380Y; 0.0192 (inactive) in the experiment on F380Y/beta1; 0.00122 (inactive) in the experiment with F380Y/beta2Delta; 0.0189 (inactive) with F380Y/beta4; -0.0423 (inactive) in experiment [10]; -0.0391 (inactive) in the experiment on R275C. In addition, the log fold change Tl+ flux was -0.0174 (inactive) in the experiment on R275C/beta1, -0.0226 (inactive) in the experiment on R275C/beta2Delta, -0.00158 (inactive) with R275C/beta4 and -0.0454 (inactive) in the experiment with R275C/Slo1WT/beta2.
With `COc1nc(C)nc(Cl)c1NC1=NCCN1`, the parasite load remaining in experiment [1] was 85.8% (inactive) and 79.7% (inactive). For the same compound, in [1], the viability is 72.6% and 70.2%. Besides, the fluorescence ratio in [2] was 1.09 (inactive); in experiment [5], 1.07 (inactive). The inhibition is 4.36% (inactive) in experiment [3] and 5.29% (inactive) in experiment [4]. Besides, in [6], the mean signal was 246 (inactive). For the same compound, the z-score in experiment [8] (setting [15]) is -0.211 (inactive) and 0.715 (inactive); in experiment [8] (setting [16]) it was 0.176 and 0.122; in experiment [9], 0.36 (inactive) and 1.01 (inactive) and 0.165 (inactive). For the same compound, the log fold change Tl+ flux with F380Y is -0.00461 (inactive); with F380Y/beta1 it was -0.0516 (inactive); in the experiment on F380Y/beta2Delta, -0.0248 (inactive); in the experiment on F380Y/beta4, -0.00507 (inactive); in experiment [10], -0.00669 (inactive); with R275C it was -0.0325 (inactive). The log fold change Tl+ flux in the experiment on R275C/beta1 is -0.0423 (inactive); with R275C/beta2Delta it was -0.005 (inactive); in the experiment with R275C/beta4 it was -0.00418 (inactive); in the experiment with R275C/Slo1WT/beta2, -0.0114 (inactive).
As for `C[C@H]1O[C@H](O[C@H]2[C@H](O)[C@@H](O)[C@@H](O[C@H]3[C@H](O)[C@@H](O)C(O)O[C@@H]3CO)O[C@@H]2CO)[C@H](O)[C@@H](O)[C@@H]1N[C@H]1C=C(CO)[C@@H](O)[C@H](O)[C@H]1O` (some centres undefined), in experiment [1], the parasite load remaining was 61.3% (inactive) and 108% (inactive). Further, the viability in experiment [1] is 104% and 111%. For the same compound, the fluorescence ratio is 1.08 (inactive) in [2] and 1.03 (inactive) in experiment [5]. The inhibition is 4.36% (inactive) in experiment [3] and 0.67% (inactive) in experiment [4]. Moreover, in [6], the mean signal is 228 (inactive). Also, the fold change in experiment [7] (setting [11]) was 0.866 (inactive); in experiment [7] (setting [12]) it was 4.27. Besides, the cell count in experiment [7] (setting [13]) is 10500; in experiment [7] (setting [14]), 12200. For the same compound, the log fold change Tl+ flux in the experiment with F380Y was -0.0255 (inactive); with F380Y/beta1, 0.0224 (inactive); in the experiment with F380Y/beta2Delta it was 0.0097 (inactive); in the experiment on F380Y/beta4, 0.039 (inactive); in [10] it was 0.00221 (inactive); in the experiment on R275C it was -0.0575 (inactive). Besides, the log fold change Tl+ flux in the experiment with R275C/beta1 is -0.00956 (inactive); in the experiment with R275C/beta2Delta it was -0.0417 (inactive); in the experiment with R275C/beta4, -0.0364 (inactive); in the experiment on R275C/Slo1WT/beta2 it was -0.0206 (inactive).

The values are drawn from PubChem BioAssay.
